Experimental data from ChEMBL document CHEMBL4513146, “CO-ADD screening of Karazin Kharkiv National University (Ukraine) compounds”.
Entries with a potency or affinity are not part of this list.

Legend:
Klebsiella pneumoniae = conditions: Concentration 32 ug.mL-1;; ASSAY_TEST Inhibition of Bacterial Growth; detection method Absorption (OD600); MEDIA CAMHB; plate type 384well; NBS; CORNING #3640; time 18 hr
Candida albicans = conditions: Concentration 32 ug.mL-1; ASSAY_TEST Inhibition of Fungal Growth; detection method Absorption (OD530)
Cryptococcus neoformans = conditions: Concentration 32 ug.mL-1; ASSAY_TEST Inhibition of Fungal Growth; detection method Resazurin; Absorption (OD600-OD570); plate type 384well; NBS; CORNING #3640

| SMILES | Inhibition (Klebsiella pneumoniae) [%] | Inhibition (Candida albicans) [%] | Inhibition (Cryptococcus neoformans) [%] |
| --- | --- | --- | --- |
| Cc1cc2nn(CC(=O)NCc3ccccc3)c(=O)n2c(Nc2ccc(C)c(F)c2)n1 | 12.56 | 6.49 | -3.12 |
| COc1ccc(CNC(=O)CCc2nnc3c4cc(-c5ccc(Cl)cc5)nn4ccn23)cc1OC | 10.48 | 1.41 | -19.71 |
| COc1cccc(NC(=O)Cn2nc3ccc(-c4ccc(Cl)cc4)nn3c2=O)c1 | 5.27 | 2.11 | -14.88 |
| Cc1ccc(-c2cc3c4nn(CC(=O)Nc5ccc(F)cc5Cl)c(=O)n4ccn3n2)cc1 | 2.7 | 1.88 | -28.25 |
| Cc1ccc(CN(c2ccc(C(C)C)cc2)S(=O)(=O)c2cccn3c(C)nnc23)cc1 | 0.92 | 1.03 | -9.63 |
| Cc1ccccc1Cn1nc2c(=O)n(-c3cccc(Cl)c3C)ccn2c1=O | 2.06 | 0.54 | -12.78 |
| CCOc1ccc(-n2ccn3c(SCC(=O)NCc4cccc(OC)c4OC)nnc3c2=O)cc1 | 14.82 | 1.5 | -8.08 |
| COc1cc(Cl)c(C)cc1NC(=O)Cn1nc2ccc(SC(C)(C)C)nn2c1=O | 11.93 | 3.05 | -11.08 |
| Cc1cc(C)cc(NC(=O)Cn2nc3c(Sc4cccc(C)c4)nc4ccccc4n3c2=O)c1 | 5.29 | 1.16 | -15.02 |
| CCc1nnc2ccc(S(=O)(=O)N(Cc3ccc(OC)c(F)c3)c3ccccc3)cn12 | -3.43 | -0.62 | -5.32 |
| COc1ccc(OC)c(NC(=O)Cn2nc3c4c5c(sc4ncn3c2=O)CCCC5)c1 | 8.89 | 0.7 | -30.54 |
| COc1ccc(-c2cc3c4nn(CC(=O)Nc5cccc(OC)c5)c(=O)n4ccn3n2)cc1 | 10.26 | 17.22 | -23.01 |
| CCOc1ccc(NC(=O)Cn2nc3c4cc(-c5ccc(C)c(C)c5)nn4ccn3c2=O)cc1 | 8.27 | 0.04 | -13.03 |
| Cc1ccc(S(=O)(=O)Nc2ccc3nnc(-c4ccccc4)n3n2)cc1C | 0.88 | 0.52 | -4.99 |
| Cc1cc(C)c(NC(=O)Cn2nc3c4cc(-c5ccc(F)cc5)nn4ccn3c2=O)c(C)c1 | 17.22 | 18.72 | -19.36 |
| COc1cccc(-n2ccn3c(SCc4cccc(C(F)(F)F)c4)nnc3c2=O)c1 | -17.2 | 12.49 | -6.54 |
| Cc1ccccc1Oc1nccn2c(=O)n(CC(=O)Nc3ccc(C#N)cc3)nc12 | 13.8 | -1.85 | -9.67 |
| O=C(Cn1nc2c3sc(N4CCCC4)nc3ncn2c1=O)Nc1cccc(Br)c1 | 18.9 | 3.98 | -10.95 |
| Cc1cc2nn(CC(=O)Nc3cc(F)ccc3C)c(=O)n2c(Nc2ccc(F)c(C)c2)n1 | 15.58 | 4.23 | -9.62 |
| CSc1ccc(CNC(=O)Cn2nc3c(Oc4ccc(C)cc4)nccn3c2=O)cc1 | -2.38 | 4.95 | -4.29 |

| SMILES | Inhibition (Klebsiella pneumoniae) [%] | Inhibition (Candida albicans) [%] | Inhibition (Cryptococcus neoformans) [%] |
| --- | --- | --- | --- |
| CCOc1ccc(NC(=O)Cn2nc3c(N4CCCC4)nccn3c2=O)cc1 | 9.68 | 0.82 | -8.38 |
| O=C(Cn1nc2ccc(Sc3cccc(F)c3)nn2c1=O)Nc1ccc2c(c1)OCCO2 | 12.38 | -0.05 | -8.22 |
| O=C(CSc1nnc2c(=O)n(-c3ccc(Br)cc3)ccn12)Nc1cccc(Cl)c1 | 6.37 | 6.02 | -15.78 |
| Cc1nnc2ccc(S(=O)(=O)N(Cc3cc(F)cc(F)c3)c3ccccc3)cn12 | 7.27 | 2.01 | -9.38 |
| CCC(Sc1nnc2c(=O)n(-c3ccc(F)cc3)ccn12)C(=O)Nc1cc(OC)cc(OC)c1 (stereo not given) | 12.14 | -0.61 | -13.06 |
| Cc1ccc(CNC(=O)CSc2nnc3c4cc(-c5ccc(F)cc5)nn4ccn23)cc1 | 11.62 | 2.7 | -29.65 |
| COc1ccc(N2CCN(C(=O)Cn3nc4c(Oc5ccccc5)nccn4c3=O)CC2)cc1 | 15.08 | 1.75 | -7.66 |
| COC(=O)c1ccc(NC(=O)Cn2nc3c4cc(-c5ccc(Cl)cc5)nn4ccn3c2=O)cc1 | 10.1 | 2.64 | -4.53 |
| O=c1c2sccc2n2c(=O)n(Cc3c(F)cccc3Cl)nc2n1CCc1ccccc1 | 4.07 | 1.94 | -23.82 |
| Cc1ccc(Sc2nccn3c(=O)n(CC(=O)Nc4cc(Cl)ccc4C)nc23)c(C)c1 | -1.75 | 4.75 | -16.92 |
| O=C(Cn1nc2c(Oc3ccccc3)nccn2c1=O)Nc1cc(F)ccc1F | -4.08 | -0.69 | -9.47 |
| CCc1nnc2c(SCC(=O)Nc3cccc(OC)c3)nc3ccccc3n12 | 3.16 | 3.37 | -8.02 |
| CCc1ccccc1NC(=O)Cn1nc2c(SCc3ccc(Cl)cc3)nccn2c1=O | 13.77 | 2.88 | -20.04 |
| O=C(CCc1nnc2c3cc(-c4ccc(F)cc4)nn3ccn12)NCc1ccccc1Cl | 1.44 | 9.78 | -27.21 |
| CC(C)c1ccc(Oc2nc3ccccc3n3c(=O)n(CC(=O)Nc4ccc5c(c4)OCO5)nc23)cc1 | 7.45 | 1.68 | -13.49 |
| Cc1ccc(NC(=O)CSc2nnc3c(=O)n(-c4ccccc4)ccn23)c(C)c1 | -2.79 | 2.18 | -11.34 |
| Cc1ccccc1Oc1nc2ccccc2n2c(=O)n(CC(=O)NCc3ccc4c(c3)OCO4)nc12 | 17.68 | 19.82 | -16.39 |
| CCc1nnc2ccc(S(=O)(=O)N(Cc3ccc(F)cc3)c3ccccc3)cn12 | -0.12 | -0.14 | -7.1 |
| CCCCn1c(=O)c2sccc2n2c(CCC(=O)NCCC34CC5CC(CC(C5)C3)C4)nnc12 | 8.76 | -0.35 | -18.41 |
| Cc1ccc(-c2ccc3nn(Cc4cccc(Br)c4)c(=O)n3n2)cc1 | 7.86 | -0.24 | -13.72 |

| SMILES | Inhibition (Klebsiella pneumoniae) [%] | Inhibition (Candida albicans) [%] | Inhibition (Cryptococcus neoformans) [%] |
| --- | --- | --- | --- |
| CCc1ccccc1NC(=O)Cn1nc2cc(C)nc(Nc3ccc(F)c(C)c3)n2c1=O | 11.82 | 5.42 | -2.36 |
| CCCCOc1ccc(-c2cc3c4nnc(SCC(=O)Nc5ccccc5Cl)n4ccn3n2)cc1 | 5.58 | 2.9 | -20.67 |
| Cc1cc(C)cc(N(Cc2ccc(F)cc2)S(=O)(=O)c2cccn3c(C)nnc23)c1 | -0.28 | 0.42 | -5.4 |
| CCCCn1c(=O)c2sccc2n2c(SCc3cccc(C(F)(F)F)c3)nnc12 | -0.52 | 0.84 | -14.78 |
| CC(C)CCn1c(=O)c2sccc2n2c(=O)n(CCOc3ccccc3)nc12 | 15.26 | 12.41 | -11.28 |
| O=c1n(Cc2ccc3c(c2)OCO3)nc2c(S(=O)(=O)N3CCCC3)cccn12 | 5.42 | 0.37 | -5.87 |
| O=C(Cn1nc2c(Oc3ccccc3)nccn2c1=O)Nc1ccc2c(c1)OCO2 | 4.55 | 2.95 | -10 |
| COc1ccc(Cl)cc1NC(=O)CSc1nc2ccccc2n2c(C(C)C)nnc12 | -0.34 | 58.61 | -12.46 |
| Cc1c(Cl)cccc1-n1ccn2c(=S)[nH]nc2c1=O | 8.12 | 2.5 | -13.36 |
| CCOc1ccc(N(Cc2ccc(F)cc2)S(=O)(=O)c2ccc3nncn3c2)cc1 | 4.23 | 3.15 | -3.72 |
| COc1ccccc1CNC(=O)CSc1nnc2c3cc(-c4ccc(C)cc4)nn3ccn12 | -1.35 | -1.83 | -12.39 |
| COc1ccc(Cl)cc1NC(=O)CSc1nc2ccccc2n2cnnc12 | 13.26 | 6.06 | -17.53 |
| COc1cccc(-c2nc(CSc3nc4ccccc4n4c(C(C)C)nnc34)c(C)o2)c1OC | 2.62 | -0.24 | -8.54 |
| CCCCOc1ccc(-c2cc3c4nnc(SCC(=O)NCc5ccccc5)n4ccn3n2)cc1 | -0.43 | 3.39 | -8.72 |
| Cc1cc(C)c(NC(=O)Cn2nc3n(C)c(=O)c4c(c(-c5ccccc5)cn4C)n3c2=O)c(C)c1 | 4.68 | 0.24 | -1.33 |
| CCOC(=O)c1ccccc1NC(=O)Cn1nc2c3cc(-c4ccc(Cl)cc4)nn3ccn2c1=O | 14.78 | 2.98 | -20.88 |
| Cc1ccc(NC(=O)Cn2c(=O)c3nnc(C(C)C)n3c3ccccc32)cc1C | 11.54 | 4.79 | -12.38 |
| COc1ccc(-c2noc(Cn3nc4ccc(-c5ccccc5)nn4c3=O)n2)cc1OC | 11.35 | 4.81 | -11.77 |
| O=c1c2sccc2n2c(=O)n(Cc3ccc(Cl)cc3)nc2n1Cc1cccs1 | -1.66 | 32.28 | -17.8 |
| CN(C)c1nc2ccccc2n2c(=O)n(CC(=O)Nc3ccc4c(c3)OCO4)nc12 | 0.98 | -0.89 | -12.71 |
